This is part of a sample that, as a whole, favours compounds with a hit. Of some 83,000 tested, about 20% had one in any assay.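 Growth was measured after 48 h exposure to one concentration of compound in 96-well plates. Values under 10 count as active.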 Unmarked numbers belong to inactive results. Activity calls are given as the source filed them.

From PubChem BioAssay (NCI) come the findings set out here.

Test systems include NCI-H23 lung; NCI-H226 lung; NCI-H322M lung; HOP-62 NSCLC; NCI-H460 lung; HOP-92 NSCLC; NCI-H522 lung; A549/ATCC NSCLC; 786-0 renal; COLO 205 colon; DU-145 prostate; K-562 leukemia; MALME-3M melanoma; MDA-MB-231 breast; RXF 393 renal; SF-268 CNS; SF-295 CNS; SF-539 CNS; UACC-257 melanoma; M14 melanoma.
Test in all cases: NCI-60 one-dose screen, 48 h (100 = growth as untreated, 0 = no growth, -100 = all killed)
Common to all, as to conditions: 10 µM unless noted

Turning to `CCOC(=O)[C@@H](C)C[C@H](Cc1ccccc1)NC(=O)c1csc([C@@H](C[C@H](C(C)C)N(C)C(=O)[C@@H](NC(=O)[C@H]2CCCCN2C)C(C)(C)C)OC(C)=O)n1`, the growth with NCI-H23 lung was 24.5%; with NCI-H226 lung it was 55.2%; in the test with NCI-H322M lung it was 27.3%; in the test on HOP-62 NSCLC, 11.8%; in the test with NCI-H460 lung it was 6.23% (active); in the test on HOP-92 NSCLC it was 28.5%. The growth is -40.3% (active) with NCI-H522 lung; 10.3% in the test with A549/ATCC NSCLC; 4.58% (active) in the test on 786-0 renal; -75.6% (active) in the test with COLO 205 colon; 2.47% (active) with DU-145 prostate; 5.06% (active) in the test on K-562 leukemia. In addition, the growth is 62.4% with MALME-3M melanoma; -5.5% (active) in the test with MDA-MB-231 breast; 23.8% with RXF 393 renal; 24.9% with SF-268 CNS; -8.4% (active) in the test with SF-295 CNS; -13.6% (active) in the test with SF-539 CNS. The growth was 41.7% in the test with UACC-257 melanoma and -14.6% (active) in the test with M14 melanoma.

As for `O=C1C2C(C(=O)[N]1[Hg][c]1cccs1)C1(Cl)C(Cl)=C(Cl)C2(Cl)C1(Cl)Cl` (stereo not given), the growth is -1.96% (active) in the test with NCI-H23 lung; 97.1% in the test on NCI-H226 lung; 78.3% with NCI-H322M lung; 10.5% in the test on HOP-62 NSCLC; 52.7% with NCI-H460 lung; -51.4% (active) with HOP-92 NSCLC. Besides, the growth with NCI-H522 lung is -89.8% (active); with A549/ATCC NSCLC it was 80.4%; in the test on 786-0 renal, -90.2% (active); in the test on COLO 205 colon, -71.4% (active); in the test on DU-145 prostate, 53.8%; with K-562 leukemia it was -2.45% (active). Also, the growth was -63.7% (active) in the test with MALME-3M melanoma; -56.2% (active) in the test with MDA-MB-231 breast; -83.5% (active) in the test with RXF 393 renal; 32.3% with SF-268 CNS; 58.3% in the test with SF-295 CNS; 12.6% in the test on SF-539 CNS. In addition, the growth with UACC-257 melanoma was -50.8% (active); in the test with M14 melanoma it was -57.9% (active).

For the compound `Cc1ccc(C(Cc2ccccc2)NCCO)cc1` (stereo not given), the growth with NCI-H23 lung is 101%; in the test on NCI-H226 lung it was 97.2%; in the test with NCI-H322M lung, 96.4%; in the test on HOP-62 NSCLC it was 80.3%; with NCI-H460 lung, 105%; in the test on HOP-92 NSCLC it was 74.8%. For the same compound, the growth was 52.3% in the test on NCI-H522 lung; 69.2% in the test with A549/ATCC NSCLC; 80.8% in the test on 786-0 renal; 82.1% in the test on COLO 205 colon; 104% with DU-145 prostate; 104% in the test with K-562 leukemia. Further, the growth in the test with MALME-3M melanoma is 97.2%; with MDA-MB-231 breast it was 103%; in the test with RXF 393 renal, 99.2%; in the test on SF-268 CNS, 98%; in the test on SF-295 CNS, 98.3%; in the test on SF-539 CNS it was 85.1%. Besides, the growth in the test with UACC-257 melanoma is 92%; in the test with M14 melanoma, 87%.

As to `CC(C)=CC1C(C(=O)OCc2cccc(Oc3ccccc3)c2)C1(C)C` (stereo not given), the growth in the test on NCI-H23 lung is 88.6%; in the test on NCI-H226 lung it was 102%; in the test with NCI-H322M lung, 96.5%; with HOP-62 NSCLC it was 110%; in the test with NCI-H460 lung, 98.6%; with HOP-92 NSCLC, 56.8%. For the same compound, the growth is 73.5% in the test with NCI-H522 lung; 92.4% with A549/ATCC NSCLC; 81.3% in the test with 786-0 renal; 101% in the test with COLO 205 colon; 109% in the test with DU-145 prostate; 92.6% in the test on K-562 leukemia. Further, the growth with MALME-3M melanoma is 87.8%; in the test on MDA-MB-231 breast, 90.2%; in the test with RXF 393 renal, 121%; in the test on SF-268 CNS, 113%; with SF-295 CNS it was 90.3%; in the test with SF-539 CNS, 110%. In addition, the values for the growth with UACC-257 melanoma and in the test on M14 melanoma were 104% and 95.3%, respectively.

For `COC(=O)[C@@H](C)C[C@H](Cc1ccccc1)NC(=O)c1csc([C@@H](C[C@H](C(C)C)N(C)C(=O)[C@@H](NC(=O)[C@H]2CCCCN2C)C(C(F)(F)F)C(F)(F)F)OC(C)=O)n1`, the growth with NCI-H23 lung is 44.8%; with NCI-H226 lung, 56.7%; with NCI-H322M lung it was 37%; in the test with HOP-62 NSCLC, 15.1%; in the test with NCI-H460 lung it was 5.59% (active); in the test with HOP-92 NSCLC, 12.4%. Further, the growth in the test on NCI-H522 lung is -8.2% (active); in the test with A549/ATCC NSCLC it was 12.8%; in the test with 786-0 renal it was -5.39% (active); in the test on COLO 205 colon it was -50.6% (active); with DU-145 prostate, 11.4%; in the test with K-562 leukemia it was 8.83% (active). Moreover, the growth in the test on MALME-3M melanoma was 65.8%; in the test with MDA-MB-231 breast, 6.65% (active); with RXF 393 renal it was 46%; in the test with SF-268 CNS it was 18.3%; in the test with SF-295 CNS it was 9.85% (active); with SF-539 CNS it was -11.1% (active). Moreover, the growth with UACC-257 melanoma was 52.4%; with M14 melanoma it was -20.3% (active).

On to `COc1ccc2c(c1)c(-c1nc(-c3cn(C)c4ncccc34)cs1)cn2CCCCN1CCCCC1`, for which the growth with NCI-H23 lung was 15.3%; in the test with NCI-H226 lung, 56.6%; in the test on NCI-H322M lung it was -31.4% (active); in the test with HOP-62 NSCLC it was -78.5% (active); in the test with NCI-H460 lung, -61.2% (active); with HOP-92 NSCLC, 50.3%. For the same compound, the growth in the test on NCI-H522 lung was -61.7% (active); with A549/ATCC NSCLC it was -56.4% (active); in the test on 786-0 renal, -90.8% (active); in the test on COLO 205 colon, -71.7% (active); with DU-145 prostate, 7.63% (active); in the test with K-562 leukemia, -66.8% (active). Besides, the growth in the test with MALME-3M melanoma was -73.9% (active); in the test on MDA-MB-231 breast it was -74.8% (active); with RXF 393 renal, -80.1% (active); in the test on SF-268 CNS, -37.9% (active); in the test on SF-295 CNS, -50.1% (active); in the test on SF-539 CNS, -80.2% (active). Also, the growth was -68.3% (active) in the test on UACC-257 melanoma and -79.1% (active) in the test with M14 melanoma.

Take `CC(=O)[C@H]1CC[C@H]2[C@@H]3CC[C@H]4C[C@H](N)CC[C@]4(C)[C@H]3CC[C@]12C`: the growth in the test on NCI-H23 lung is 86.7%; with NCI-H226 lung, 95.7%; in the test on NCI-H322M lung, 107%; with HOP-62 NSCLC it was 77.1%; in the test with NCI-H460 lung, 79.9%; in the test on HOP-92 NSCLC, 7.56% (active). In addition, the growth was 77.3% in the test on NCI-H522 lung; 66.4% in the test with A549/ATCC NSCLC; 60.7% in the test with 786-0 renal; 49.3% in the test on COLO 205 colon; 92.2% in the test on DU-145 prostate; 56% in the test on K-562 leukemia. Further, the growth in the test with MALME-3M melanoma was 82.9%; in the test with MDA-MB-231 breast, 72.7%; with RXF 393 renal it was 66.8%; in the test with SF-268 CNS, 92%; in the test on SF-295 CNS, 99.6%; in the test with SF-539 CNS, 84.6%. For the same compound, the growth in the test on UACC-257 melanoma was 55.2%; in the test with M14 melanoma it was 68.3%.
